Bioassay records (PubChem BioAssay)
This is a sample that favours compounds with a hit; in the whole collection about 2.4% have one here.
AmpC det inh: AmpC beta-lactamase inhibition, detergent assay; P00811; purified AmpC, nitrocefin hydrolysis with detergent; Potency, µM (series often up to 28.7 µM); hit rate 0.09% among 71,000; active = well fitted curve in the direction sought with a large enough effect; inconclusive = small, poorly fitted or top-dose-only effect
Target sequence (P00811 whole entry, looked up): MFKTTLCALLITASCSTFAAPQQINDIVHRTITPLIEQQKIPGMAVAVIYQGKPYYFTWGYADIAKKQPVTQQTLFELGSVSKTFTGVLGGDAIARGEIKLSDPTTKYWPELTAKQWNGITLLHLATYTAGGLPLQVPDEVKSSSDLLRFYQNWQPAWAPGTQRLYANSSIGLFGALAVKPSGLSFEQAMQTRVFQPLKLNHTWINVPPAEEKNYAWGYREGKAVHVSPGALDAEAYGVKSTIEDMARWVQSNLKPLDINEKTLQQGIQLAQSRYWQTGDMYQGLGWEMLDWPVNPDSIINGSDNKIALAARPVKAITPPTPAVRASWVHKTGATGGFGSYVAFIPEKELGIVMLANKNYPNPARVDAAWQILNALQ
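E. coli AmpC (5.3 nM) in 20 mM phosphate pH 7.0 with 0.01% Triton X-100, preincubated 15 min RT with compound; nitrocefin (2 uL of 800 uM stock) hydrolysis followed by 480 nm absorbance every 20 s over 4 min.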
Prx2 Sm inh: inhibitors of Schistosoma mansoni peroxiredoxin 2; S. mansoni Prx2 activity coupled to TGR/GSH (TGR is thioredoxin glutathione reductase), NADPH fluorescence loss, qHTS; Potency, µM; hit rate 0.07% among 65,000
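Coupled assay in which S. mansoni TGR passes NADPH reducing equivalents via glutathione to Prx2, which reduces H2O2. Compounds were preincubated 15 min at room temperature with 25 nM TGR/50 nM Prx2 mix. Kinetic NADPH fluorescence loss (ex 365/em 450 nm) was monitored.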
LT uptake inh: inhibitors of anthrax lethal toxin internalization; Cells, anthrax lethal toxin internalization, FRET ratio (460/530); Potency, µM (series often up to 40 µM), hits mostly inhibitors; hit rate 0.67% among 70,000; AID 912; note: nearly all actives have a fitted effect of over 50% in size
AmpC inh no det: AmpC beta-lactamase inhibition, detergent-free assay. P00811. AmpC nitrocefin hydrolysis, absorbance 480 nm, no detergent. Potency, µM (series often up to 28.7 µM). hit rate 1.8% among 71,000. AID 585
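AmpC in 20 mM phosphate buffer pH 7.0 was preincubated 15 min at room temperature with compounds. Nitrocefin (800 uM stock) was then added and hydrolysis followed at 480 nm every 20 s for 4 min.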
Of the large screens only hits and unclear results are named; the others gave an inactive call; [ ] = dose if it differs, or a comment. Unless noted, calls come from the whole dose curve.

Cc1ccccc1NC(=O)CN1C(=O)COc2ccc(Cl)cc21	LT uptake inh 10µM
CCN1CCN(Cc2ccc(NC(=O)Nc3ccccc3OC)cc2)CC1	LT uptake inh inconclusive, AmpC inh no det 4µM[single pt active]
O=C(Nc1ccc(N2C(=O)C3C4C=CC(C4)C3C2=O)cc1)Nc1nncs1 (stereo not drawn)	AmpC inh no det 3.98µM[single pt active]
Cc1ccc(-c2nc(CS(=O)CC(=O)NCCN3CCOCC3)c(C)o2)cc1 (stereo not drawn)	AmpC inh no det 4µM[single pt active]
O=C(Nc1cnn(Cc2ccc(F)cc2)c1)c1cc(-c2cccs2)on1	AmpC inh no det 12.6µM[single pt active]
O=C(c1ccc(CS(=O)(=O)c2ccc(Br)cc2)o1)N1CCN(C2CCCCC2)CC1	none
COC(=O)c1ccc(C)c(NC(=O)C2COc3ccccc3O2)c1 (stereo not drawn)	none (no result: LT uptake inh)
O=c1cc(-c2ccc(Cl)cc2)[nH][nH]1	none
COc1ccccc1CNc1ccnc(-c2ccc(N(C)C)cc2)n1	LT uptake inh inconclusive
C[C@@H]1O[C@@H](O)[C@@H](O)[C@H](O)[C@H]1O	none
CN1CCc2cc3c(cc2[C@@H]1[C@H]1OC(=O)c2c1ccc1c2OCO1)OCO3	LT uptake inh inconclusive
CC(=O)c1cc2c(cc1NC(=O)CN1CCN(C(=O)c3ccco3)CC1)OCO2	AmpC inh no det 4µM[single pt active]
O=C(COC(=O)c1ccccc1Nc1ccccc1)NCc1ccco1	none
COc1ccc(C(=O)Nc2ccc(Cl)cc2C(=O)NCc2ccco2)cc1OC	LT uptake inh 7.9µM (no result: Prx2 Sm inh)
CCOC(=O)N1CCC(NC(=O)c2cc3c(-c4ccc(Cl)cc4)nn(C)c3s2)CC1	AmpC inh no det 4µM[single pt active]
O=C(O)C(C(=O)O)P(=S)(S)c1ccccc1 (stereo not drawn)	none
CCOC(=O)c1c(NC(=O)CN2CCN(c3ccccn3)CC2)sc2c1CCCC2	none
COCCCNC(=O)c1cc2c(-c3ccc(Cl)cc3)nn(C)c2s1	none
COc1ccccc1CNc1nc(-c2ccc(N(C)C)cc2)nc2ccccc12	LT uptake inh inconclusive
Cc1ccc(CCNC(=O)CC2Oc3ccc(C)cc3NC2=O)cc1 (stereo not drawn)	AmpC inh no det 4µM[single pt active]
N#Cc1cn(-c2ccccc2)nc1-c1ccccc1	none
Nc1nc2n(n1)C(c1ccccc1)CC(c1ccc(F)cc1)N2 (stereo not drawn)	AmpC inh no det 4µM[single pt active]
COC(=O)C(C)Sc1nnc(Cc2cc(=O)[nH]c(=O)[nH]2)n1-c1ccc(OC)cc1 (stereo not drawn)	AmpC inh no det 4µM[single pt active]
FC(F)(F)c1cc(CN2CCCC3(CCNCC3)C2)cc(C(F)(F)F)c1	none
COc1ccc(CC(=O)Nc2cccc(-c3nnc(-c4ccccc4)o3)c2)cc1OC	LT uptake inh 10µM
CCCCSCCCNC(=O)CS(=O)Cc1nc(-c2cccc(C)c2)oc1C (stereo not drawn)	none
O=C(OCC1CO1)C1CCCCC1C(=O)OCC1CO1 (stereo not drawn)	LT uptake inh inconclusive (no result: Prx2 Sm inh)
COCCNc1nc(C)nc2c1nc(-c1ccccc1)n2CCN(C)C	none (no result: Prx2 Sm inh)
O=C(Cn1ncc2c(=O)oc3ccccc3c21)NCCCN1CCCC1=O	AmpC inh no det 4µM[single pt active]
CCCc1nnc(NC(=O)NCCN2C(=O)C3C4C=CC(C4)C3C2=O)s1 (stereo not drawn)	AmpC inh no det 4µM[single pt active]
COc1cc2c(cc1OC)[C@]13CC[N@+]4(C)CC5=CCO[C@H]6CC(=O)N2[C@@H]1[C@@H]6[C@@H]5C[C@]34O	none
Cc1ccccc1C1CC(c2ccc(F)cc2)Nc2nc(N)nn21 (stereo not drawn)	LT uptake inh inconclusive, AmpC inh no det 4µM[single pt active]
O=C(COc1ccc(Cl)cc1)Nc1nc(-c2cccs2)cs1	LT uptake inh 10µM, AmpC inh no det inconclusive
COc1cccc(C2=NOC(C(=O)Nc3cc(C)nn3-c3ccccc3)C2)c1OC (stereo not drawn)	LT uptake inh inconclusive, AmpC inh no det 4µM[single pt active]
Cn1nc(-c2ccc(Cl)cc2)c2cc(C(=O)NCCCN3CCCC3)sc21	LT uptake inh 2µM, AmpC inh no det 4µM[single pt active]
NC(N)=Nc1ccc2[nH]c3c(c2c1)C[C@]1(O)[C@@H]2Cc4ccc(O)c5c4[C@]1(CCN2CC1CC1)[C@H]3O5	none
CCOC(=O)c1cc2c(=O)n(C)c3ccccc3c2s1	none
COc1cccc(C(=O)Nc2cccc(-c3nnc(-c4ccccc4)o3)c2)c1	LT uptake inh 2µM (no result: Prx2 Sm inh)
N/N=C1/c2ccccc2N[C@H]1OC(=O)Nc1ccccc1	none
ICCc1ccccc1	none (no result: Prx2 Sm inh)
CCc1ccc(C2CC(c3ccc(Cl)cc3)n3nc(N)nc3N2)cc1 (stereo not drawn)	AmpC inh no det 4µM[single pt active]
Nc1ccccc1O.O.O=C(O)[C@H]1[O][Sb][O][C@H]1C(=O)O	Prx2 Sm inh 0.22, LT uptake inh inconclusive
CCS(=O)(=O)N1CCC[C@H]2CN3CCc4cc(OC)ccc4[C@@H]3C[C@@H]21	none
Cc1noc(C)c1S(=O)(=O)N1CCCC(C(=O)N2CCN(C3CCCCC3)CC2)C1 (stereo not drawn)	AmpC inh no det 4µM[single pt active]
CN1C[C@@H](CS(=O)(=O)N(C)C)C[C@H]2c3cccc4c3c(cn4C)C[C@@H]21	none
CCOc1ccc(C(=O)Nc2cc(C)on2)cc1	none (no result: Prx2 Sm inh)
CC(=O)OCC1=C(C(=O)[O-])N2C(=O)[C@@H](NC(=O)CCC[C@@H](N)C(=O)[O-])[C@@H]2SC1.[Zn+2]	none
CCNc1ncc2nc(-c3ccc(OC)cc3)c(=O)n(CCC#N)c2n1	LT uptake inh inconclusive
O=C(Cc1ccccc1)Nc1nc(-c2cccs2)cs1	LT uptake inh inconclusive, AmpC inh no det inconclusive
COc1ccc(CC(=O)Nc2cccc(-c3nnc(-c4ccc(C)cc4)o3)c2)cc1OC	LT uptake inh 3.2µM
Cc1cc2n(n1)C(c1ccsc1)Nc1ccccc1-2 (stereo not drawn)	none
CCc1cc2cc(C(=O)N3CCN(Cc4ccccc4)CC3)sc2s1	LT uptake inh 13µM (no result: Prx2 Sm inh)
COC(=O)C1=C(C)[C@@H](O)[C@@H](C)[C@H](c2c(OC)c(OC)c(C)c(OC)c2OC)O1	none (no result: AmpC det inh, Prx2 Sm inh, AmpC inh no det)
CCN(CCCNC(=O)Cn1ncc2c(=O)oc3ccccc3c21)c1cccc(C)c1	AmpC inh no det 2µM[single pt active]
C#CCCCO/N=C1/C[C@@H](O)[C@@H](O)[C@@H]2[C@@H]3C(=O)N(C[C@@H]4CCCO4)C(=O)[C@H]3CC[C@H]12	none (no result: AmpC det inh, Prx2 Sm inh, AmpC inh no det)
O=C(Nc1ccc2c(c1)OCCO2)c1ccco1	LT uptake inh 10µM
CNc1nc(-c2cccc(NS(C)(=O)=O)c2)nc2ccccc12	none
Cc1ccc2c(c1)NC(=O)C(CC(=O)O)O2 (stereo not drawn)	none
CCCCC/C=C\C/C=C\C/C=C\C/C=C\CCCC(=O)Nc1ccc(O)cc1	LT uptake inh inconclusive, AmpC inh no det 10µM
C[C@@H]1O[C@@H](OC[C@@H]2O[C@@H](Oc3c(-c4ccc(O)c(O)c4)oc4cc(O)cc(O)c4c3=O)[C@H](O)[C@H](O)[C@@H]2O)[C@H](O)[C@H](O)[C@@H]1O	none
Clc1ccc(-c2nnc(SCc3nc(-c4ccccc4)no3)o2)cc1	LT uptake inh inconclusive, AmpC inh no det 4µM[single pt active]
Cc1ccc(C(=O)Cn2c3c(sc2=N)CCCC3)cc1	LT uptake inh 15.8µM
Cc1nc(N(C)C)c2sc(=S)n(C)c2n1	AmpC inh no det 3.98µM[single pt active]
c1ccc2c(N3CCCCC3)nc(N3CCCC3)nc2c1	LT uptake inh 10µM
O=C(c1ccc(CS(=O)(=O)c2ccc(Br)cc2)o1)N1CCCCCC1	LT uptake inh inconclusive, AmpC inh no det 3.2µM[single pt active]
Cc1cc(NC(=O)c2cccc(COc3ccc(Br)cc3)c2)no1	LT uptake inh inconclusive, AmpC inh no det 3.98µM[single pt active]
